The source of these data is the supplement of paper PMC3484114.

± gives the standard deviation.

The test relates to OVCAR-3-derived ovarian cancer stem-like cells (spheroids). The experiment in a line: cell growth relative to untreated control; higher = more growth (less inhibition). To be noted: 2.29 µM; 96 h. The procedure, abridged:
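After trypsin dissociation, OVCAR-3 spheroid-derived stem-like cells were placed in ultra-low attachment 96-well plates at 50,000 cells/mL in stem cell medium and preincubated for 24 h. Treatment at 2.29 uM followed for 96 h at 37°C, 5% CO2, with 4 replicate wells per compound. A 4 h TOX8 resazurin fluorescence read (ex 560/em 590 nm) gave viability, from which percent growth relative to untreated wells was derived after blank subtraction and Grubbs outlier removal.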
Compound `Cc1c(N)nc([C@H](CC(N)=O)NC[C@H](N)C(N)=O)nc1C(=O)N[C@H](C(=O)N[C@H](C)[C@@H](O)[C@H](C)C(=O)N[C@H](C(=O)NCCc1nc(-c2nc(C(=O)NCCC[S+](C)C)cs2)cs1)[C@@H](C)O)[C@@H](OC1OC(CO)C(O)C(O)C1OC1OC(CO)C(O)C(OC(N)=O)C1O)c1cnc[nH]1` (stereo partly specified) came in with a cell growth of 53 ± 10%. Compound `CC1=C2C(=CC(C)(C)[C@@H]2O)C(=O)[C@](C)(O)C12CC2` showed a cell growth of 20.3 ± 2.4%. Compound `C1CCNCC1.S=C(S)N1CCCCC1` had a cell growth of 36.2 ± 3.5%. For `O=[N+]([O-])c1ccc2c(c1)/C(=N/N=C1c3ccccc3Cc3ccccc31)c1cc([N+](=O)[O-])cc([N+](=O)[O-])c1-2`, the cell growth came to 57.1 ± 34%. `CC(C)OP(=O)(OC(C)C)C(N(C)C)P(=O)(OC(C)C)OC(C)C.[Cl][Sn]([Cl])([Cl])[c]1ccccc1`: the cell growth was found to be 62.2 ± 17%.

Turning to `CC[C@H](C)[C@@H]1NC(=O)[C@@H](NC(=O)c2c3nc4c(C(=O)N[C@@H]5C(=O)N[C@@H](C(C)C)C(=O)N6CCC[C@H]6C(=O)N(C)CC(=O)N(C)[C@@H](C(C)C)C(=O)O[C@@H]5C)ccc(C)c4oc-3c(C)c(=O)c2N)[C@@H](C)OC(=O)[C@H](C(C)C)N(C)C(=O)CN(C)C(=O)[C@@H]2CCCN2C1=O`, the cell growth came out at 10.9 ± 3.5%. Turning to `COc1ccc(C2C=C(c3ccc4c(c3)OCO4)Oc3c2c(=O)oc2ccccc32)cc1OC` (stereo unspecified), the cell growth turned out to be 56.4 ± 40%. As for `Fc1cccc(F)c1C1SCc2nc3ccccc3n21` (stereo unspecified), the cell growth is 78.4 ± 9.6%. Compound `C1CN1c1nc(N2CC2)nc(N2CC2)n1` returned a cell growth of 129 ± 82%. For the compound `COc1cc([C@H]2c3cc4c(cc3C[C@@H]3COC(=O)[C@H]32)OCO4)cc(OC)c1OC`, the cell growth amounted to 39.5 ± 18%.

In turn, `CC(=O)[O][Sn]([CH2]c1ccccc1)([CH2]c1ccccc1)[CH2]c1ccccc1` gave a cell growth of 112 ± 25%. `Oc1cccc2cccnc12` gave a cell growth of 80.4 ± 14%. Consider `CC1Oc2cc3c(-c4c(O)cc(O)c5c(O)c6c(cc45)OC(C)C(C)C6=O)c(O)cc(O)c3c(O)c2C(=O)C1C` (stereo unspecified), for which the cell growth stood at 23.8 ± 48%. In the case of `CC1OC(O[C@@H]2C=C3CC[C@@H]4[C@H](CC[C@]5(C)[C@@H](c6ccc(=O)oc6)CC[C@]45O)[C@@]3(C)CC2)C(O)C(O)C1O` (stereo partly specified), the cell growth turned out to be 24.5 ± 6.9%. As for `COc1cc(C2c3cc4c(cc3C(O)C3COC(=O)C23)OCO4)cc(OC)c1OC` (stereo unspecified), the cell growth was 31 ± 5.3%. Regarding `C[C@@H]1CCOC(=O)/C=C/C=C\C(=O)O[C@@H]2C[C@H]3O[C@@H]4[C@@H]5O[C@]5(C)[C@H](O)C[C@]4(COC(=O)[C@H]1O)[C@]2(C)[C@@]31CO1`, the cell growth is 13.4 ± 5.4%.

In the case of `C[n+]1cc2cc(O)c(O)cc2c2ccc3cc(O)c(O)cc3c21.c1ccncc1`, the cell growth is 91.8 ± 23%. Compound `COC(=O)C1=C(C(=O)OC)SC2(S1)C(C(=O)OC)=C(C(=O)OC)Sc1c2ssc1=O` came in with a cell growth of 60.2 ± 8.6%. The value for `CNC(=O)ON(C(C)=O)C(=O)NC` was 114 ± 42%; that for `COC(=O)[C@@]12OC[C@]34[C@H]([C@@H](O)[C@@H]1O)[C@@]1(C)CC(=O)C(O)=C(C)[C@@H]1C[C@H]3OC(=O)[C@H](OC(=O)/C=C(\C)C(C)C)[C@@H]24` was 6.1 ± 4.4%; that for `C=C(C)C(=O)OC1CCC2(C)C(CCC3C2CCC2(C)C(c4ccc(=O)oc4)CC4OC432)C1` (stereo unspecified) was 92.2 ± 18%. As to `CC(C)C(NC(=O)C(C(C)C)N(C)C)C(=O)N(C)C(C(=O)N1CCCC1C(=O)N1CCCC1C(=O)NCc1ccccc1)C(C)C` (stereo unspecified), the cell growth was found to be 24.5 ± 8.1%. Consider `CC1=C(N2CC2)C(=O)C(CO)=C(N2CC2)C1=O`, for which the cell growth turned out to be 9 ± 3.5%. In turn, `CCOC(OCC)C(CC)[Se]c1ccccc1[N+](=O)[O-]` (stereo unspecified) returned a cell growth of 120 ± 21%. In turn, `Cc1cc(N(CCOS(C)(=O)=O)CCOS(C)(=O)=O)ccc1C=Nc1ccc(-c2csc(-c3ccccc3)n2)c(Cl)c1` registered a cell growth of 97.7 ± 47%. The value for `CC(C)c1oc(=O)cc2c1[C@@H](O)[C@H]1OC(=O)[C@@]3(C)[C@@H](O)[C@H]4O[C@H]4[C@@]2(C)[C@@H]13` was 62.6 ± 32%. For `COc1cccc2c1C(=O)c1c(O)c3c(c(O)c1C2=O)C[C@@](O)(C(C)=O)C[C@@H]3O[C@H]1C[C@H](N(Cc2ccccc2)Cc2ccccc2)[C@H](O)[C@H](C)O1`, the cell growth was determined as 62.8 ± 11%.

On to `O=C([CH-]C(=O)C(F)(F)F)c1ccccc1.O=C([CH-]C(=O)C(F)(F)F)c1ccccc1.O=C([CH-]C(=O)C(F)(F)F)c1ccccc1.O=C([CH-]C(=O)C(F)(F)F)c1ccccc1.[Eu+3].c1ccncc1`, for which the cell growth came to 104 ± 18%.

In turn, `O=C([O][Hg][CH2]C1COC([CH2][Hg][O]C(=O)c2ccccc2)CO1)c1ccccc1` (stereo unspecified) gave a cell growth of 69.9 ± 76%. For `CCC[CH2][Sn]1([CH2]CCC)[S]CC[N]1S(=O)(=O)c1ccc(C)cc1`, the cell growth was 36.9 ± 13%. For `CCOC(OC1=C(C#N)CCC1)C(C)[Se]c1ccccc1` (stereo unspecified), the cell growth worked out at 147 ± 33%.
